This is an account of results in PubChem BioAssay (NCATS).

Records with an inconclusive call do not appear. Calls of active or inactive are those of the source. Calls follow the shape of the dose curve; as a rule, active = well fitted curve in the direction sought with a large enough effect; inconclusive = small, poorly fitted or top-dose-only effect, or another doubt; inactive = no such curve, though single readings can be large; an effect the other way counts as inactive or inconclusive.

Test [1] is described as follows: Quantitative High-Throughput drug screen in 47 multiple myeloma cell lines against the NCATS MIPE library collection: FR4_PLB cell viability assay (AID 1918924; also: nearly all actives have a fitted effect of over 35% in size). The method, boiled down: (§1)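 Relative luminescence from CellTiter-Glo served as the viability signal, referenced to DMSO-treated (100%) and cell-free medium (0%) controls. Treatment lasted 48 hours at 37C with 500 cells per well.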

Test [2] is described as follows: Quantitative High-Throughput drug screen in 47 multiple myeloma cell lines against the NCATS MIPE library collection: EJM_DSMZ cell viability assay (AID 1918926; also: nearly all actives have a fitted effect of over 30% in size). In outline:
(§2)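 Luminescent ATP measurement with CellTiter-Glo gives viability, scaled between DMSO-only wells (100%) and media-only wells (0%). Cells, 500 per well, faced library compounds for 48 hours at 37C.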

A short description of test [3]: Quantitative High-Throughput drug screen in 47 multiple myeloma cell lines against the NCATS MIPE library collection: ARP1_JJKsccF8 cell viability assay (AID 1918928; also: nearly all actives have a fitted effect of over 40% in size). The method, boiled down:
(§3)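 Cell viability inhibition in this qHTS is measured via ATP content (CellTiter-Glo) after 48 h drug exposure at 37 °C. Wells hold 500 cells; DMSO-treated wells define 100% and medium-only wells 0%.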

Test [4] can be described thus: Quantitative High-Throughput drug screen in 47 multiple myeloma cell lines against the NCATS MIPE library collection: ARD_JJKsccE7 cell viability assay (AID 1918929). The method, boiled down:
as §2

The nature of test [5]: Quantitative High-Throughput drug screen in 47 multiple myeloma cell lines against the NCATS MIPE library collection: KMM1_JCRB cell viability assay (AID 1918960). Also: nearly all actives have a fitted effect of over 30% in size. In outline:
as §3

A short description of test [6]: Quantitative High-Throughput drug screen in 47 multiple myeloma cell lines against the NCATS MIPE library collection: JIM3_ECACC cell viability assay (AID 1918963; also: nearly all actives have a fitted effect of over 35% in size). The method, boiled down: as §1
Test [7] is described as follows: Quantitative High-Throughput drug screen in 47 multiple myeloma cell lines against the NCATS MIPE library collection: INA6_PLB cell viability assay (AID 1918965; also: nearly all actives have a fitted effect of over 55% in size). The method, boiled down:
as §1

Test [8] can be described thus: Quantitative High-Throughput drug screen in 47 multiple myeloma cell lines against the NCATS MIPE library collection: Delta47_JCRB cell viability assay (AID 1918925; also: nearly all actives have a fitted effect of over 45% in size). In outline:
as §2

The nature of test [9]: Quantitative High-Throughput drug screen in 47 multiple myeloma cell lines against the NCATS MIPE library collection: Karpas620_DSMZ cell viability assay (AID 1918959). Also: nearly all actives have a fitted effect of over 30% in size. The method, boiled down:
as §1

A short description of test [10]: Quantitative High-Throughput drug screen in 47 multiple myeloma cell lines against the NCATS MIPE library collection: KHM11_PLB cell viability assay (AID 1918962). Also: nearly all actives have a fitted effect of over 35% in size. In outline:
as §1

Test [11] is described as follows: Quantitative High-Throughput drug screen in 47 multiple myeloma cell lines against the NCATS MIPE library collection: JJN3_DSMZ cell viability assay (AID 1918966; also: nearly all actives have a fitted effect of over 50% in size). The method, boiled down: as §2
The nature of test [12]: Quantitative High-Throughput drug screen in 47 multiple myeloma cell lines against the NCATS MIPE library collection: H1112_PLB cell viability assay (AID 1918967; also: nearly all actives have a fitted effect of over 30% in size). In outline: as §2
Test [13] can be described thus: Quantitative High-Throughput drug screen in 47 multiple myeloma cell lines against the NCATS MIPE library collection: Karpas25_ECACC cell viability assay (AID 1918968; also: nearly all actives have a fitted effect of over 35% in size). The method, boiled down:
as §2

A short description of test [14]: Quantitative High-Throughput drug screen in 47 multiple myeloma cell lines against the NCATS MIPE library collection: KMS27_JCRB cell viability assay (AID 1918970). Also: nearly all actives have a fitted effect of over 30% in size. The method, boiled down:
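KMS27_JCRB myeloma cells, 500 per well, exposed 48 h at 37 C, 5% CO2 to MIPE 4.0 compounds. Viability from ATP by CellTiter-Glo luminescence, normalized to DMSO (100%) and medium-only (0%) wells.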

The nature of test [15]: Quantitative High-Throughput drug screen in 47 multiple myeloma cell lines against the NCATS MIPE library collection: AMO1_DSMZ cell viability assay (AID 1918927; also: nearly all actives have a fitted effect of over 30% in size). The method, boiled down:
as §2

Test [16] in a line: Quantitative High-Throughput drug screen in 47 multiple myeloma cell lines against the NCATS MIPE library collection: JIM1_ECACC cell viability assay (AID 1918964). The method, boiled down: as §2
A short description of test [17]: Quantitative High-Throughput drug screen in 47 multiple myeloma cell lines against the NCATS MIPE library collection: KMS12BM_JCRB cell viability assay (AID 1918971). Also: nearly all actives have a fitted effect of over 35% in size. In outline: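 We plated 500 myeloma cells per well, pinned in MIPE 4.0 compounds, and incubated for 48 hours at 37C. ATP was then quantified with CellTiter-Glo, with DMSO and media-only wells defining 100% and 0%.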

Test [18] in a line: Quantitative High-Throughput drug screen in 47 multiple myeloma cell lines against the NCATS MIPE library collection: Karpas417_ECACC cell viability assay (AID 1918961). To be noted: Karpas417 myeloma viability, CellTiter-Glo ATP luminescence, 48 h; viability (% of DMSO): at 45.8 µM (top of the series). The method, boiled down: as §1
Potency is read from the fitted curve at half-maximal effect.

Take `CC(=O)O[C@@]12CO[C@H]1C[C@H](O)[C@@]1(C)C(=O)[C@H](O)C3=C(C)[C@@H](O)C[C@@](O)([C@@H](OC(=O)c4ccccc4)[C@@H]21)C3(C)C`: the Potency was 1.05 µM (active) in test [1]; 3.32 µM (active) in test [2]; 2.64 µM (active) in test [3]; 2.09 µM (active) in [4]; 1.18 µM (active) in test [5]; 1.05 µM (active) in [6]. Further, the Potency in test [7] was 1.48 µM (active).
Turning to `N#C[C@H](O[C@@H]1O[C@H](CO[C@@H]2O[C@H](CO)[C@H](O)[C@H](O)[C@H]2O)[C@H](O)[C@H](O)[C@H]1O)c1ccccc1`, the Potency in test [1] was 20.9 µM (active); in test [8], 18.7 µM (active); in test [4], 5.9 µM (active); in test [9] it was 9.35 µM (active); in test [10] it was 23.5 µM (active); in [6], 20.9 µM (active). The Potency in [7] was 13.2 µM (active); in test [11], 18.7 µM (active); in test [12], 26.4 µM (active); in [13], 18.7 µM (active); in test [14], 6.62 µM (active).
As to `COc1ccc2c(c1)[C@]13CCCCC1C(C2)N(C)CC3` (some centres undefined), the Potency entry in test [1], in test [2], in test [15], in test [3], in test [4] and in test [9] was “inactive” throughout. In addition, the Potency entry in test [5], in test [6], in test [16], in test [7], in [14] and in [17] was “inactive” each time.
Consider `Cc1nc(-c2ccc(-c3ccc(C(=O)N4CCc5cc6c(cc54)C4(CCN(C)CC4)CO6)cc3)c(C)c2)no1`, for which the Potency result in test [1], in test [2], in [15], in test [3], in test [9] and in [5] was “inactive” throughout. Also, the Potency entry in test [6], in test [12] and in [14] was “inactive” in each case.
On to `O=S(=O)(CC1CS1)c1ccc(Oc2ccccc2)cc1` (centres undefined), for which the Potency in test [2] is 20.9 µM (active); in test [5], 5.9 µM (active); in test [18], 9.35 µM (active); in test [10], 14.8 µM (active); in test [6] it was 16.6 µM (active); in [7] it was 14.8 µM (active). Besides, the Potency was 16.6 µM (active) in test [13] and 26.4 µM (active) in test [17]. Further, the Potency result in test [4] and in [16] was “inactive” in each case.
As to `CC(O)=C(C#N)C(=O)Nc1cc(Br)ccc1Br`, the Potency entry in [8], in [5] and in [6] was “inactive” in each case. Moreover, the Potency was 7.43 µM (active) in [2], 5.26 µM (active) in [9] and 0.935 µM (active) in test [12].
Consider `COCC1(CO)C(=O)C2CCN1CC2` (centres undefined), for which the Potency was 16.6 µM (active) in test [1]; 20.9 µM (active) in test [2]; 1.48 µM (active) in test [3]; 20.9 µM (active) in test [4]; 23.5 µM (active) in test [9]; 20.9 µM (active) in test [5]. Besides, the Potency in test [18] was 3.72 µM (active); in test [10], 7.43 µM (active); in [6] it was 18.7 µM (active); in [16], 6.62 µM (active); in [7], 2.96 µM (active); in [12], 20.9 µM (active). For the same compound, the Potency in [14] is 4.18 µM (active).
For the compound `C[C@](O)(COc1ccc(C#N)cc1)C(=O)Nc1ccc(C#N)c(C(F)(F)F)c1`, the Potency entry in test [1] and in test [3] was “inactive” throughout. For the same compound, the Potency in test [18] was 23.5 µM (active).
For the compound `Cc1c(N)nc([C@H](CC(N)=O)NC[C@@H](N)C(N)=O)nc1C(=O)N[C@H](C(=O)N[C@@H](C)[C@H](O)[C@@H](C)C(=O)N[C@@H](C(=O)NCCc1nc(-c2nc(C(=O)NCCC[S+](C)C)cs2)cs1)[C@@H](C)O)C(O[C@H]1O[C@H](CO)[C@H](O)[C@@H](O)[C@@H]1O[C@H]1O[C@H](CO)[C@@H](O)[C@H](OC(N)=O)[C@H]1O)c1cnc[nH]1` (some centres undefined), the Potency result in test [1] was “inactive”. Moreover, the Potency in [8] was 0.469 µM (active); in [15], 0.296 µM (active); in test [5], 0.418 µM (active); in test [12], 5.9 µM (active); in test [14], 0.296 µM (active).
Consider `N=c1c2c(-c3ccccc3)c(-c3ccccc3)n(Cc3ccccc3)c2ncn1C1CCC(O)CC1` (centres undefined), for which the Potency in test [8] was 0.166 µM (active); in [15], 0.526 µM (active); in [3], 14.8 µM (active); in [4] it was 8.33 µM (active); in test [9] it was 9.35 µM (active); in [5] it was 0.662 µM (active). The Potency in test [6] is 0.743 µM (active); in test [16] it was 0.833 µM (active); in test [7], 0.209 µM (active); in test [12], 6.62 µM (active); in [13], 4.18 µM (active); in test [14], 3.72 µM (active).
